From PubChem
A selection: hits, their analogues and other compounds. The true share with any hit is near 31%.
CYP2C9 activ: human CYP2C9 activators, primary screen, biochemical, luminescence. AID 1024, 2008. activation factor at 5 µM. 96,000 tested, 1.4% active. recombinant CYP2C9, luciferin-H conversion; hits give high values; factor 1 = untreated enzyme, 0 = blocked. Cytochrome P450 2C9 (Homo sapiens), P11712;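 active = activation factor of 2 or more for CYP2C9 at a 5 µM dose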
CYP2C19 act: human CYP2C19 activators, primary screen, biochemical, luminescence; Cytochrome P450 2C19 (Homo sapiens), P33261; recombinant CYP2C19, luciferin-H EGE luminescence; hits give high values; 0 = fully inhibited enzyme, 1 = untreated enzyme; activation factor at 5 µM; 96,000 tested, under 10 active; AID 1025, 2008;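 active = activation factor of at least 2 at 5 µM in the primary screen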
Target sequence (P33261 whole entry, looked up): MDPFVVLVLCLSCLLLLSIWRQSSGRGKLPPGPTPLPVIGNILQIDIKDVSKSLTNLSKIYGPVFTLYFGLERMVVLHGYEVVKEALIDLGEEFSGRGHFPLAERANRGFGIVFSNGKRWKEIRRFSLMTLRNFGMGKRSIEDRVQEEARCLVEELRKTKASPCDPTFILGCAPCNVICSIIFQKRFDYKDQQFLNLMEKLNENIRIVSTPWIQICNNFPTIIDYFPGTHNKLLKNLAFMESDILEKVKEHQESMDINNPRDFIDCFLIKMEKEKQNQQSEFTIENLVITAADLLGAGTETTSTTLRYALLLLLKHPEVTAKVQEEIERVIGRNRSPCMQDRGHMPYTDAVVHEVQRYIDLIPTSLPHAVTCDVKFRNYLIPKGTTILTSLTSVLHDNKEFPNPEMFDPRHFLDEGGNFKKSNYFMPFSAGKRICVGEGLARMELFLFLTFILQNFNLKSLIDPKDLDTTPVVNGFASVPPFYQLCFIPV
CYP2C9 inh: blockers of cytochrome P450 2C9 activity – biochemical, luminescence, ADME assay, primary screen. inhibition, % at 5 µM. AID 777, 2007. CYP2C9 Supersomes, luciferin-H conversion. 96,000 tested, 20% active;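 active = blocking of liver enzyme CYP2C9 beyond about 50% at 5 µM, limit read from the data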
CYP2C19 inh: blockers of cytochrome P450 2C19 activity – biochemical, luminescence, ADME assay, primary screen. 96,000 tested, 21% active. P33261. CYP2C19 Supersomes, luciferin-H EGE luminescence, 30 min. inhibition, % at 5 µM;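 active = CYP2C19 inhibition above a set limit at 5 µM in the primary screen, cut at about 50% in these data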
Each line names hits and unclear results; the compound was inactive in the other large screens.

COc1ccc(S(=O)(=O)Nc2ccccc2C(=O)NC(C)C)cc1OC	CYP2C19 inh 80.9
CCn1c(=O)c2c(nc(SCC(=O)NCC3CCCO3)n2C)n(C)c1=O (stereo not drawn)	none
CCn1cnc2sc(C(=O)N3CCN(Cc4ccc5c(c4)OCO5)CC3)c(C)c2c1=O	CYP2C9 inh 75, CYP2C19 inh 85
Cc1cc(Nc2ccccc2)n(-c2nc3ccccc3[nH]2)n1	CYP2C9 inh 69.2
O=C(Nc1nccs1)c1nc(-c2ccccc2)n(-c2ccccc2)n1	none
CCSc1cc(C2C(C(=O)OC)=C(C)NC3=C2C(=O)CCC3)c(C)o1 (stereo not drawn)	none
CC(C)c1ccc(NC(=O)C2CC(=O)N=C(N)S2)cc1 (stereo not drawn)	none
O=C(O)CCNc1cc2ccccc2cc1C(=O)O	none
O=C(c1ccc(Cl)cc1Cl)C1(n2cncn2)Oc2ccccc2C1O (stereo not drawn)	CYP2C9 inh 93.0, CYP2C19 inh 99.0
COC(=O)c1sc(S(=O)(=O)N2CCN(c3ccccc3)CC2)c(C(=O)OC)c1C	CYP2C9 inh 77.8, CYP2C19 inh 88.6
O=C(Nc1ccon1)c1ccccc1F	none
COc1ccc(-c2cc(C(=O)NCCN3CCOCC3)c3ccccc3n2)cc1	CYP2C9 inh 52.0
O=C(CCC1CCCC1)c1c(O)c2ccccc2oc1=O	none
COC(=O)c1ccc(CSc2nc3ccccc3c(=O)n2CC(C)C)o1	CYP2C9 inh 57
CC1=C(C)[N+](=O)C2CCCCC2N1[O-] (stereo not drawn)	none
Cn1c(=O)c2c(ncn2CC(=O)N2CCN(c3cccc(Cl)c3)CC2)n(C)c1=O	none
CC(=O)c1ccc(N2CCN(C(=S)Nc3ccccc3)CC2)cc1	none
c1cn(C23CC4CC(CC(C4)C2)C3)cn1	CYP2C9 inh 96, CYP2C19 inh 87
COC(=O)[C@@H](NC(=O)Nc1ccc(OC)cc1)C(C)C	none
Nc1c(NCc2ccccc2F)c(=O)[nH]c(=O)n1Cc1ccccc1	CYP2C9 inh 74.8, CYP2C19 inh 63.0
COC(=O)Nc1nc2c(C)cccc2s1	none
Cc1ccc(-c2csc(NC(=O)c3cccc(S(=O)(=O)N4CCN(C)CC4)c3)n2)cc1	CYP2C19 inh 97
O=S(=O)(c1cc(Cl)ccc1Cl)N1CCCCC1	CYP2C9 activ 3.3, CYP2C19 inh 65
CCCNC(=O)c1c[nH]c2ccc(S(=O)(=O)N(C)c3ccc(OCC)cc3)cc2c1=O	CYP2C9 inh 83
CCOc1ccc(OCC)c(NC(=O)C2CCCN(S(=O)(=O)c3cnc[nH]3)C2)c1 (stereo not drawn)	CYP2C9 inh 79.2
COc1ccc(NC(C)C(=O)Nc2ccc(C(C)(C)C)cc2)cc1Cl (stereo not drawn)	CYP2C9 inh 90, CYP2C19 inh 94
NC(=O)C1=NOC(CNc2ncc(C(F)(F)F)cc2Cl)C1 (stereo not drawn)	CYP2C9 activ 2.7
CCCCCCCCOC(=O)C1=C(C)Nc2nnnn2C1c1cccs1 (stereo not drawn)	CYP2C9 inh 94, CYP2C19 inh 76
c1ccc(Oc2ccc(-c3ccnc4nc(N5CCN(c6ccccc6)CC5)nn34)cc2)cc1	CYP2C9 inh 59
COc1cc(SC)ccc1C(=O)N(C)Cc1ccccc1	CYP2C19 inh 98
O=C(Cc1cccs1)N1CCC(c2nc3c(nnn3Cc3ccccc3)c(=O)[nH]2)CC1	CYP2C9 inh 97
O=C1NC(Cc2c[nH]c3ccccc23)C(=O)N1c1ccc(F)cc1 (stereo not drawn)	none
CCn1nc(C(=O)OCC(=O)c2cc(C)n(Cc3cccs3)c2C)c2ccccc2c1=O	CYP2C19 inh 79.9
C=CCNC(=O)c1ccc(N(C)S(=O)(=O)c2ccc(OC)cc2)cc1	CYP2C9 inh 86, CYP2C19 inh 73
COc1ccc(S(=O)(=O)NCc2cn3c(C)csc3n2)cc1F	none
CCOc1cc(CNCCO)cc(Br)c1OCc1ccc(Cl)cc1Cl	none
O=C1CC(c2ccccc2)n2nc(NC(=O)C3CCCO3)nc2N1 (stereo not drawn)	CYP2C9 inh 79, CYP2C19 inh 91
O=C1CC(SCCO)C(=O)N1c1ccc(Oc2ccccc2)cc1 (stereo not drawn)	none
CN=C(Nc1ccccc1OC)SC1CC(=O)N(c2ccc(C(=O)OC)cc2)C1=O (stereo not drawn)	none
O=C(Nc1cccnc1)C(Cc1ccccc1)n1cccc1 (stereo not drawn)	none
CCOc1ccc(N(CC)C(=O)COc2cc(=O)n(C)c3ccccc23)cc1	CYP2C9 inh 69.9
